Results filed as inconclusive are left out. Unmarked numbers belong to inactive results. Activity calls are given as the source filed them. Calls come from the whole dose curve; as a rule, active = well fitted curve in the direction sought with a large enough effect; inconclusive = small, poorly fitted or top-dose-only effect, or another doubt; inactive = no such curve, though single readings can be large; an effect the other way counts as inactive or inconclusive.
tested on: not listed separately; experiment: Validation screen for small molecules that induce genotoxicity in human embryonic kidney (HEK293T) cells expressing luciferase-tagged ELG1 (AID 493106); details: luminescence; series mostly up to 46.1 µM; activity change, positive = ELG1 induction: at the top concentration; for activity change, positive = ELG1 induction: 0% is about no effect
Summary of the method: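 HEK293T cells expressing luciferase-tagged ELG1 were exposed to compound or DMSO vehicle for 16 hr at 37 °C, 5% CO2. Genotoxic stress raises ELG1 levels, so increased luciferase signal after ONE-Glo addition and 30 min at room temperature marks hits.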
Potency is the fitted concentration of half-maximal effect.

| SMILES | activity change, positive = ELG1 induction | Potency |
| --- | --- | --- |
| Nc1nc(SCc2ccc([N+](=O)[O-])cc2)c2ncn([C@@H]3O[C@H](CO)[C@@H](O)[C@H]3O)c2n1 | -5.24% | – |
| CC(C)NCC(O)COc1cccc2ccccc12 (stereo not given) | -4.45% | – |
| Fc1ccc(C(OCCCc2cnc[nH]2)c2ccc(F)cc2)cc1 | -17.2% | – |
| CCCCCCCCc1ccc(-c2ccc(C(=O)O)cc2)cc1 | -1.84% | – |
| O=C(O)CC1CCCc2ccccc2C1O (stereo not given) | -6.92% | – |
| CCCCCC(O)c1cccc(OCc2ccc3ccccc3n2)c1 (stereo not given) | 0.602% | – |
| CC1OC1P(=O)(O)O (stereo not given) | -4.94% | – |
| Fc1cccc(/C=N/N=C/c2cccc(F)c2)c1 | – | 23.1 µM (active) |
| C#CCN1C(C)=C(C(=O)OC)C(c2cccc([N+](=O)[O-])c2)C(C(=O)OCC)=C1C (stereo not given) | -17.5% | – |
| NC(=O)C1=CN(C2OC(COP(=O)(O)OP(=O)(O)OC[C@H]3O[C@@H](n4cnc5c(N)ncnc54)[C@H](OP(=O)(O)O)[C@@H]3O)C(O)C2O)C=CC1 (stereo not given in full) | 12.2% | – |
| Cc1nc2sccn2c(=O)c1CCN1CCC(=C(c2ccccc2)c2ccc(F)cc2)CC1 | -9.45% | – |
| NCCSSCCN | -2.2% | – |
| CC(N)C(=O)OC(C)(C)Cc1ccc(Cl)cc1 (stereo not given) | -7.22% | – |
| CCOC(=O)N1CCN(/[N+]([O-])=N/Oc2ccc([N+](=O)[O-])cc2[N+](=O)[O-])CC1 | -3.64% | – |
| CCCCN1CCC(n2c(=O)[nH]c3ccccc32)CC1 | -8.06% | – |
| NO | -4.36% | – |
| NCCCCCCCCCCN | -5.93% | – |
| COc1ccccc1N1CCN(CCN(C(=O)c2ccc(I)cc2)c2ccccn2)CC1 | -16% | – |
| O=C(O)CCCC[C@@H]1CCSS1 | -3.22% | – |

| SMILES | activity change, positive = ELG1 induction | Potency |
| --- | --- | --- |
| NC(=O)C(=O)O | -3.01% | – |
| O=c1[nH]c2cc([N+](=O)[O-])c([N+](=O)[O-])cc2[nH]c1=O | -3.25% | – |
| N=C(N)SCCc1ccc(CCSC(=N)N)cc1 | 0.933% | – |
| NCC1OC(O[C@H]2[C@H](O)[C@@H](OC3C(O)C(N)CC(N)C3OC3OC(CO)C(O)C(O)C3N)O[C@@H]2CO)C(N)C(O)C1O (stereo not given in full) | -5.78% | – |
| O=C(CCCCCN1CCN(c2ccccc2-c2ccccc2)CC1)NC1CCCc2ccccc21 (stereo not given) | -12.5% | – |
| CC(=O)N[C@H](C(=O)O)C(C)(C)SN=O | -1.9% | – |
| O=P(O)(O)C(Cl)(Cl)P(=O)(O)O | -5.48% | – |
| CN1C2CCC1CC(OC(=O)C(O)c1ccccc1)C2 (stereo not given) | -3.76% | – |
| CC[C@@H](C)[C@H]1O[C@]2(CC[C@H]1C)C[C@@H]1C[C@@H](CC=C(C)[C@@H](O[C@H]3C[C@H](OC)[C@@H](O[C@H]4C[C@H](OC)[C@@H](O)[C@H](C)O4)[C@H](C)O3)[C@@H](C)C=CC=C3CO[C@@H]4[C@H](O)C(C)=C[C@@H](C(=O)O1)[C@]34O)O2 | -12.5% | – |
| NC[C@@H]1O[C@H](C23CC4CC(CC(C4)C2)C3)Cc2c1ccc(O)c2O | 2.41% | – |
| OCC1O[C@H]([S-])[C@H](O)[C@@H](O)[C@@H]1O.[Au+] (stereo not given in full) | -7.25% | – |
| CCN(CC)c1ncnc2c1ncn2[C@@H]1O[C@H](COP(=O)(O)OP(=O)(O)C(Br)(Br)P(=O)(O)O)[C@@H](O)[C@H]1O | -4.97% | – |
| CCCCCCCCCCCCCCCC(=O)NCC(COP(=O)([O-])OCC[N+](C)(C)C)OCC (stereo not given) | – | 18.3 µM (active) |
| CN1CCC[C@H]1c1cccnc1 | -7.28% | – |
| Cn1ncc(S(=O)(=O)Cc2ccccc2)c(Br)c1=O | -6.65% | – |
| N#C/C(=C\c1ccc(O)c(O)c1)C(=O)NCc1ccccc1 | -3.64% | – |
| N#C/C(=C\c1c[nH]c2ccccc12)C(=O)c1ccc(O)c(O)c1 | -2.44% | – |
| O=C(O)[C@@H]1C[C@H](C(=O)O)N1 | -7.07% | – |
| C=C[C@H]1CN2CC[C@@H]1C[C@@H]2[C@@H](O)c1ccnc2ccc(OC)cc12 | -2.77% | – |

biological target: ATPase family AAA domain-containing protein 5 (Homo sapiens) (UniProt Q96QE3); experiment: Validation screen for small molecules that inhibit ELG1-dependent DNA repair in human embryonic kidney (HEK293T) cells expressing luciferase-tagged ELG1 (AID 493107); details: HEK293T ELG1-luciferase level, luminescence, 5-fluorouridine co-treatment, 16 h; series mostly up to 46.1 µM; activity change, negative = decrease: at the top concentration; note: nearly all actives have a fitted effect of over 70% in size;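 for activity change, negative = decrease: cells co-treated with the DNA-damaging agent 5-fluorouridine alongside compound; % is set by controls: 0 for no effect and ±100 for the full control effect; inhibitors lower the ELG1-luciferase luminescence signal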
Summary of the method: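 HEK293T cells expressing luciferase-tagged ELG1 were co-treated with 5-fluorouridine and compound or DMSO for 16 hr at 37 °C, 5% CO2. Luciferase activity was then read with ONE-Glo after 30 min at room temperature; suppressed signal indicates blocked ELG1 function.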

Chain of ATPase family AAA domain-containing protein 5 (Homo sapiens) (Q96QE3 whole entry, looked up, the tested form may be a part): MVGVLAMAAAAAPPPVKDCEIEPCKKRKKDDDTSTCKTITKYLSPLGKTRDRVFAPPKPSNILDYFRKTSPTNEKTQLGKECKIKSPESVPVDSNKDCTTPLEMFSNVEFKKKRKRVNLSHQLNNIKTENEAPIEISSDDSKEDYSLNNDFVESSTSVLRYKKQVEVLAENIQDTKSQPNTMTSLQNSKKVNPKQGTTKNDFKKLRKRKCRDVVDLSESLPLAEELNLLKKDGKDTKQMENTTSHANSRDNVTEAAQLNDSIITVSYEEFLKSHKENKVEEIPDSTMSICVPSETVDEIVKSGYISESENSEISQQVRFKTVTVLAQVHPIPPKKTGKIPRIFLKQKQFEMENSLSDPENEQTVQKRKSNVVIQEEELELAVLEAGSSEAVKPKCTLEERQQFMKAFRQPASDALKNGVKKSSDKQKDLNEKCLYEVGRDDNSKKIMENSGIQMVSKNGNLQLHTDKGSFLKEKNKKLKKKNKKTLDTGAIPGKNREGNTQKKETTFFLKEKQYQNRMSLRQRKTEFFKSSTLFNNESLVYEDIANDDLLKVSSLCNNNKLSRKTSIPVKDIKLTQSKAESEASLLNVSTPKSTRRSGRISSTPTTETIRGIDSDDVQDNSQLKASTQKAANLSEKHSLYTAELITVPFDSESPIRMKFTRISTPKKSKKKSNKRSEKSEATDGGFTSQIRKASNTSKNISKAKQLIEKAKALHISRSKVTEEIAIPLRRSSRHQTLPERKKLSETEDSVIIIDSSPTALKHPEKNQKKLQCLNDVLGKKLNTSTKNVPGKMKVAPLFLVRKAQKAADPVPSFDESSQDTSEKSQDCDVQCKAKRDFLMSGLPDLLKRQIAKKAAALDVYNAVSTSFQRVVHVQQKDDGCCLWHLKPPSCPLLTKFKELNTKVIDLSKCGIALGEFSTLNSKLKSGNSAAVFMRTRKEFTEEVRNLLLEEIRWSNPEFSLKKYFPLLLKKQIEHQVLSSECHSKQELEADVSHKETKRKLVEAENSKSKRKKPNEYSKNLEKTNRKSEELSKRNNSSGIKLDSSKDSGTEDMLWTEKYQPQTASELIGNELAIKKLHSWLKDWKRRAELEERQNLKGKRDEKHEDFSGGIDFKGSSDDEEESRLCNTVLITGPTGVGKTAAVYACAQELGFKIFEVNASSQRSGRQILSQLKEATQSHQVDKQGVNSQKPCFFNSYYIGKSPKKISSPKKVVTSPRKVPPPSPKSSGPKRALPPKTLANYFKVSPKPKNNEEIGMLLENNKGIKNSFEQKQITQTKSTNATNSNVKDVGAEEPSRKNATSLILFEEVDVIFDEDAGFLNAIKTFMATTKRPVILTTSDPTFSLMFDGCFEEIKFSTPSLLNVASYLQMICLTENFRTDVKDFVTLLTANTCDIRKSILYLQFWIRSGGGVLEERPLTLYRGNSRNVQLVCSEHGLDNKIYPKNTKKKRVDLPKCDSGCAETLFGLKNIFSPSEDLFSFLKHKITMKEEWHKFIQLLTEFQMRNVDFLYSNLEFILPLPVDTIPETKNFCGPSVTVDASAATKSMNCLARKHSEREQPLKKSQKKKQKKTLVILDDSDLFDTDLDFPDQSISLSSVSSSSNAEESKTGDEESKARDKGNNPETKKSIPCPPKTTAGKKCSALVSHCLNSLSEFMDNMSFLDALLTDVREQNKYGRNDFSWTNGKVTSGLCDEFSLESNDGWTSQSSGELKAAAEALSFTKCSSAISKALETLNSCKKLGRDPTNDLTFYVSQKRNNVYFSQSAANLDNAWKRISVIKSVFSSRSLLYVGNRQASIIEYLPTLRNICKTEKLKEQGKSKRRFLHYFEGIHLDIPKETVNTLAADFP

| SMILES | Potency | activity change, negative = decrease |
| --- | --- | --- |
| Nc1nc(SCc2ccc([N+](=O)[O-])cc2)c2ncn([C@@H]3O[C@H](CO)[C@@H](O)[C@H]3O)c2n1 | 0.146 µM (active) | – |
| CC(C)NCC(O)COc1cccc2ccccc12 (stereo not given) | – | -3.59% |
| Fc1ccc(C(OCCCc2cnc[nH]2)c2ccc(F)cc2)cc1 | – | -8.48% |
| CCCCCCCCc1ccc(-c2ccc(C(=O)O)cc2)cc1 | – | 0.0513% |
| O=C(O)CC1CCCc2ccccc2C1O (stereo not given) | – | -10.4% |
| CCCCCC(O)c1cccc(OCc2ccc3ccccc3n2)c1 (stereo not given) | – | -1.5% |
| CC1OC1P(=O)(O)O (stereo not given) | – | 22.2% |
| Cc1nc2sccn2c(=O)c1CCN1CCC(=C(c2ccccc2)c2ccc(F)cc2)CC1 | – | -27.2% |
| NCCSSCCN | – | 2.22% |
| CC(N)C(=O)OC(C)(C)Cc1ccc(Cl)cc1 (stereo not given) | – | -22.7% |
| CCCCN1CCC(n2c(=O)[nH]c3ccccc32)CC1 | – | -14.7% |
| NCCCCCCCCCCN | – | 1.6% |
| O=C(O)CCCC[C@@H]1CCSS1 | – | 16.1% |
| NC(=O)C(=O)O | – | -13.3% |
| O=c1[nH]c2cc([N+](=O)[O-])c([N+](=O)[O-])cc2[nH]c1=O | – | 0.474% |
| N=C(N)SCCc1ccc(CCSC(=N)N)cc1 | – | 11.8% |
| NCC1OC(O[C@H]2[C@H](O)[C@@H](OC3C(O)C(N)CC(N)C3OC3OC(CO)C(O)C(O)C3N)O[C@@H]2CO)C(N)C(O)C1O (stereo not given in full) | – | 12.2% |
| CC(=O)N[C@H](C(=O)O)C(C)(C)SN=O | – | 17.8% |
| O=P(O)(O)C(Cl)(Cl)P(=O)(O)O | – | 5.89% |
| CN1C2CCC1CC(OC(=O)C(O)c1ccccc1)C2 (stereo not given) | – | 7.47% |
| CNc1ncnc2c1ncn2[C@@H]1O[C@H](CO)[C@@H](O)[C@H]1O | – | 0.155% |
| OCC1O[C@H]([S-])[C@H](O)[C@@H](O)[C@@H]1O.[Au+] (stereo not given in full) | – | 12.9% |
| CCN(CC)c1ncnc2c1ncn2[C@@H]1O[C@H](COP(=O)(O)OP(=O)(O)C(Br)(Br)P(=O)(O)O)[C@@H](O)[C@H]1O | – | -0.0785% |
| CN1CCC[C@H]1c1cccnc1 | – | 4.21% |
| Cn1ncc(S(=O)(=O)Cc2ccccc2)c(Br)c1=O | – | 4.75% |
| N#C/C(=C\c1ccc(O)c(O)c1)C(=O)NCc1ccccc1 | – | -21.2% |
| C=C[C@H]1CN2CC[C@@H]1C[C@@H]2[C@@H](O)c1ccnc2ccc(OC)cc12 | – | -10.6% |

From PubChem BioAssay (NCATS)
